PubChem BioAssay
“And” between values parts separate entries of the source, which are not always exact repeats. Equal entries are not always repeated. The source made the active and inactive calls.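 Rule for the calls, unless noted: active = inhibition at or above 50% relative to wild type and mutant plate controls; inactive = inhibition below 50%.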

How the values were obtained:
[1] = inhibitors of mutant huntingtin aggregation, primary screen, imaging, exon1htt(103Q)mCFP cells, high-content imaging (AID 483;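 active = visual image review flags a hit and inhibition of aggregation exceeds 20%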;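 note: compound exposure lasted 3 days before fixation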;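 for nuclei count: percent of the per-plate median nuclei count of sample wells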); settings: exon1htt(103Q)mCFP cell line, aggregate imaging, at 2 µM; inhibition of aggregation: stronger effect = higher value; nuclei count: measured here: cell count, toxicity
[2] = inhibitors of E-selectin induction by TNFa, primary screen, imaging, HUVEC, immunofluorescence, MLSMR starter and 10KST1 sets (AID 487;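 active = visually confirmed hit in the image check and inhibition above 20%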;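 for inhibition: signal is fraction of cell area covered by stained E-selectin grains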;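 for nuclei count: 100% = median nuclei count of all wells on the same plate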); settings: HUVEC TNFalpha-induced E-selectin immunofluorescence imaging, at 2 µM; inhibition: stronger effect = higher value; nuclei count: measured here: cell number, toxicity
[3] = DUSP6 inhibitors restoring Erk phosphorylation by chemical complementation, primary imaging in DUSP6-transfected HeLa (AID 609;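 active = compounds giving at least 50% inhibition in the cell-based MKP-3 phosphatase rescue imaging test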;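 for inhibition: phospho-Erk level distribution per well compared with pooled transfected vehicle control wells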); settings: HeLa MKP-3 transfected, phospho-Erk imaging KS statistic, at 10 µM, cells stimulated with TPA for 15 min
[4] = biological target: Dual specificity protein phosphatase 6 (Homo sapiens) (UniProt Q16828); assay: as above; settings: HeLa MKP-3 transfected, phospho-Erk imaging KS statistic; at 10 µM; stronger effect = higher value; cells stimulated with TPA for 15 min
[5] = biological target: Voltage-gated potassium channel subunit beta-2 (Rattus norvegicus) (UniProt P62483); assay: KvBeta enzyme negative modulators, primary screen, biochemical, NADPH fluorescence (AID 622;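 active = fluorescence slope higher than the sample average by over 3 SD, cut at about -0.22 in these data, passing the limit was not always enough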;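 note: slope of raw intensity against log time taken from 70 to 1610 s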); settings: recombinant KvBeta, 4-cyanobenzaldehyde reduction, at 10 µM, stronger effect = higher value
[6] = biological target: Voltage-gated potassium channel subunit beta-2 (Rattus norvegicus) (UniProt P62483); assay: KvBeta positive modulators, primary screen, biochemical, NADPH fluorescence (AID 623;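 active = NADPH fluorescence slope more negative than the mean of all samples by about 3 SD, 99.7% confidence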;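 note: fluorescence intensity change per second fitted from 20 to 320 s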); settings: Recombinant KvBeta, NADPH fluorescence decrease slope, 10 min; at 10 µM; stronger effect = lower value
[7] = biological target: Alpha-2C adrenergic receptor (Homo sapiens) (UniProt P18825); assay: modulators of alpha2C/GIRK thallium flux, primary screen, cell-based, HEK293 alpha2C/GIRK1/2 (AID 624;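 active = fluorescence slope after compound addition differing from the mean of all screened samples at 99.7% confidence, in either direction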;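 note: slope of fluorescence ratio to pre-addition baseline per second over 15 to 24 s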); settings: thallium flux BTC fluorescence, at 10 µM, actives lie on both sides
[8] = inhibitors of larval lipid processing in zebrafish, primary screen, whole organism, PED6 fluorescence, gall bladder and intestine (AID 686;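 active = a full or partial loss of lipid-probe fluorescence in the fish gall bladder, intestine or both, judged by eye; inactive = no fluorescence loss, or compound toxic to the fish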;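 note: larvae 5 to 7 days old with five fish per well; signal comes from phospholipase A2 cleavage of quenched PED6 carried via bile; overnight exposure to compound and PED6 before scoring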); settings: Zebrafish larvae PED6 lipid processing, fluorescence scoring; screened at 20 µM (by protocol)
[9] = inhibitors of Chlamydomonas gravitaxis, primary screen, whole organism, Chlamydomonas reinhardtii, WT vs cilia-less mutant, absorbance, 96-well (AID 463189); settings: OD600 absorbance, 2 days, at 10 µM, stronger effect = higher value;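 note: 0% = wild type cc124 cells in DMSO and 100% = ciliumless bld1 mutant cells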
[10] = inhibitors of Sendai virus-induced IRF3 signaling, primary screen, TLR/RLR signaling modifier project, cell-based, Sendai virus stimulus, luciferase, 10K MLSCN set (AID 602276;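 active = inhibition at or above 50% at 10 µM; inactive = inhibition below 50%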;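 note: firefly luciferase from ISG56 promoter only with Renilla not read in this screen; 0% = Sendai virus plus DMSO and 100% = medium plus DMSO without virus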); settings: HEK293 RL24 IRF3 luciferase reporter, at 10 µM, stronger effect = higher value
[11] = inhibitors of poly I:C-induced TLR3 signaling, primary screen, cell-based, poly I:C stimulus, luciferase, 10K MLSCN set (AID 602277;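 active = inhibition of the reporter signal at or above 50%; inactive = inhibition below 50%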); settings: HEK293-TLR3 RL24 IRF3 luciferase reporter, at 10 µM, stronger effect = higher value
[12] = measured here: cell density z-score
[13] = measured here: nuclear c-Myc green intensity z-score
[14] = measured here: nuclear pErk red intensity z-score, stronger effect = higher value

Dual specificity protein phosphatase 6 (Homo sapiens), sequence (Q16828 whole entry, looked up): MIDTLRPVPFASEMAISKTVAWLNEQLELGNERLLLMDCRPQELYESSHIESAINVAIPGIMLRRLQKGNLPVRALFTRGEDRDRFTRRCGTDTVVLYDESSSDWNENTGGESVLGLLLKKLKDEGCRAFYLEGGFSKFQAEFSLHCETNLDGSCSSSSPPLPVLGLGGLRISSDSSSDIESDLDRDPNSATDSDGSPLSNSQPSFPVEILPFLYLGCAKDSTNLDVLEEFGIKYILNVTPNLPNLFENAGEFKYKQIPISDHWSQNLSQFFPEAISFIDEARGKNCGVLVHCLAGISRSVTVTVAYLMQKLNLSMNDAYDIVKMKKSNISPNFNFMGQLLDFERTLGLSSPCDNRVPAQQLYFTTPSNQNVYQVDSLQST
Voltage-gated potassium channel subunit beta-2 (Rattus norvegicus), sequence (P62483 whole entry, looked up): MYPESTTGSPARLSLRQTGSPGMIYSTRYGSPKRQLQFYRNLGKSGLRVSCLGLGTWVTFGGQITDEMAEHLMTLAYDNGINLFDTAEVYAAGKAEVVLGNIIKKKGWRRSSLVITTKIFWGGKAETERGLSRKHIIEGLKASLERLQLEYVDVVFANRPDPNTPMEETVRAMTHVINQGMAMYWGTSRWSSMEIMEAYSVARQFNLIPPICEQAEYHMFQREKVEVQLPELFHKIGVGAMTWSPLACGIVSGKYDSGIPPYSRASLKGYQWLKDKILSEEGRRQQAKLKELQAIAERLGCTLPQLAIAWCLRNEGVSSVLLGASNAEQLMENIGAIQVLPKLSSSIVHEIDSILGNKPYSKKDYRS
Alpha-2C adrenergic receptor (Homo sapiens), sequence (P18825 whole entry, looked up): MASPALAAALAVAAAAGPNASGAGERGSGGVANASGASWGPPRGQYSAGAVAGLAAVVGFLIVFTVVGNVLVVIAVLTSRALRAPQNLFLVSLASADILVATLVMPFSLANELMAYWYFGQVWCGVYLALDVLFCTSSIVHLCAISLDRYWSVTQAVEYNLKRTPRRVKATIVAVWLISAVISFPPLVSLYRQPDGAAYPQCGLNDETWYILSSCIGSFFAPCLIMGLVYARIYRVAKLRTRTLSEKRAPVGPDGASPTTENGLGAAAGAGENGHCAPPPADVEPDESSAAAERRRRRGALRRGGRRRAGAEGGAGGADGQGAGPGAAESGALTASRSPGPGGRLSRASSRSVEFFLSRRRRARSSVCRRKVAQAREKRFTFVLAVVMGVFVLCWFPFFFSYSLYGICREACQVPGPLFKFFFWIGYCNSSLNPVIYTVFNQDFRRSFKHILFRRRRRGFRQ

| SMILES | inhibition of aggregation [1] | nuclei count [1] | inhibition [2] | nuclei count [2] | z-score [3, 12] | z-score [3, 13] | z-score [3, 14] | inhibition [4] | fluorescence slope [5] | NADPH fluorescence slope [6] | slope [7] | outcome [8] | inhibition [9] | inhibition [10] | inhibition [11] |
| --- | --- | --- | --- | --- | --- | --- | --- | --- | --- | --- | --- | --- | --- | --- | --- |
| N[C@@H](Cc1cc(I)c(Oc2ccc(O)c(I)c2)c(I)c1)C(=O)O | 2.4% (inactive) | 100% | -50.6% (inactive) | 107% | 1.52 | -0.0364 | -0.441 | 9.37% (inactive) | -0.512 (inactive) | -3.3e-05 (inactive) | 0.00387 (inactive) | inactive | 36.6% (inactive) | 20.4% (inactive) | 29.6% (inactive) |
| O=c1[nH]c2ccccc2n1CCCN1CCN(C(c2ccccc2)c2ccccc2)CC1 | 0% (inactive) | 107% | -139% (inactive) | 123% | -0.406 | -0.951 | 1.42 | 1.48% (inactive) | -0.492 (inactive) | 1.6e-07 (inactive) | 0.00471 (inactive) | inactive | 0.779% (inactive) and 19.8% (inactive) | 18.3% (inactive) | 35.4% (inactive) |
| COc1ccc2c(c1)c(CC(=O)O)c(C)n2C(=O)c1ccc(Cl)cc1 | -23.8% (inactive) | 104% | -69% (inactive) | 122% | 0.752 | -1.27 | -0.74 | 16.8% (inactive) | -0.474 (inactive) | -6.7e-05 (inactive) | 0.00463 (inactive) | inactive | 2.25% (inactive) and -4% (inactive) | 9.52% (inactive) | 22.4% (inactive) |
| CC(=O)[C@H]1CC[C@H]2[C@@H]3CCC4=CC(=O)CC[C@]4(C)[C@H]3CC[C@]12C | -5.3% (inactive) | 74.7% | -153% (inactive) | 125% | -0.82 | -0.521 | -0.268 | -0.493% (inactive) | -0.446 (inactive) | -4.8e-05 (inactive) | 0.00331 (inactive) | inactive | 2.24% (inactive) and 8.52% (inactive) | 3.73% (inactive) | 31.6% (inactive) |
| NS(=O)(=O)c1cc2c(cc1Cl)NCNS2(=O)=O | -4.8% (inactive) | 107% | -46.3% (inactive) | 102% | -0.71 | -0.153 | -1.04 | -0.493% (inactive) | -0.428 (inactive) | 1.8e-05 (inactive) | 0.00467 (inactive) | inactive | 0.566% (inactive) and -18.6% (inactive) | 15.2% (inactive) | 40.7% (inactive) |
| O=C1NC(=O)C(c2ccccc2)(c2ccccc2)N1 | -21.7% (inactive) | 101% | 23.3% (inactive) | 102% | 0.136 | -0.248 | -1.03 | 3.59% (inactive) | -0.471 (inactive) | 3.3e-05 (inactive) | 0.00448 (inactive) | inactive | 2.61% (inactive) and -21.3% (inactive) | -7.98% (inactive) | -7.53% (inactive) |
| C[N+](C)(C)CCCCCCCCCC[N+](C)(C)C | -3.9% (inactive) | 89.1% | -38.7% (inactive) | 126% | -0.332 | -0.124 | -0.205 | 7.39% (inactive) | -0.47 (inactive) | -5.9e-05 (inactive) | 0.00465 (inactive) | inactive | 0.674% (inactive) and 0.681% (inactive) | -7.67% (inactive) | 7.68% (inactive) |
| CC(=O)Nc1c(I)c(NC(C)=O)c(I)c(C(=O)O)c1I | 21.1% (inactive) | 102% | -43.7% (inactive) | 126% | 0.431 | 0.292 | -0.145 | 11.3% (inactive) | -0.491 (inactive) | -2.1e-05 (inactive) | 0.00549 (inactive) | inactive | 0.515% (inactive) | -2.38% (inactive) | 5.34% (inactive) |
| CC(C)C[C@H]1C(=O)N2CCC[C@H]2[C@]2(O)O[C@](NC(=O)[C@@H]3C=C4c5cccc6[nH]c(Br)c(c56)CC4N(C)C3)(C(C)C)C(=O)N12 (stereo not given in full) | -4% (inactive) | 96.5% | -74.8% (inactive) | 122% | -0.747 | -0.999 | 0.764 | 5.42% (inactive) | -0.523 (inactive) | 8.6e-06 (inactive) | 0.00416 (inactive) | inactive | -11.5% (inactive) | 7.85% (inactive) | 5.12% (inactive) |
